# ClpP mod: qHTS Assay for Activators of ClpP | AID 651965, 2013 | ATP-dependent Clp protease proteolytic subunit (Bacillus subtilis (strain 168)), P80244 | Potency, µM (series often up to 57.5 µM), for the others: at the highest dose activity change, negative = active | 340,000 tested, 1.9% active | purified B. subtilis ClpP, FRET peptide cleavage, 20 min; active means well fitted falling curve with a large enough effect; inconclusive means small, poorly fitted or top-dose-only effect; inactive means no such curve, though single readings can be large or run the other way; further: potency means the concentration at half of the fitted maximal effect; the source files actives as falling curves though it sought activators and does not explain the sign; nearly all actives have a fitted effect of over 65% in size
# Target sequence (P80244 whole entry, looked up): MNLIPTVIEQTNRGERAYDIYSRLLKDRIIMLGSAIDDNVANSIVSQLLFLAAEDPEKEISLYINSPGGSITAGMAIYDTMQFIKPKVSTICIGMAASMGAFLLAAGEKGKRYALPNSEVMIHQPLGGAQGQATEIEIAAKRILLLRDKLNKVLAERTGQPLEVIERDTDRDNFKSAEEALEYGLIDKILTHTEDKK
#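 Buffer: 100 mM Tris/HCl pH8, 100 mM KCl, 0.05% low protease BSA, 2.5% glycerol, 0.01% Tween-20. ClpP 10 microg/mL final; 20 min RT; delta FRET normalized to ADEP and DMSO controls.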
# TRPV1 PAM: human TRPV1 potentiation | TRPV1-expressing cells, Fluo-8 calcium influx, capsaicin EC20 potentiation | 320,000 tested, 0.02% active | potentiation, % at 8.33 µM | Q8NER1; in the data active means potentiation above about 80%; inconclusive means between about 30% and that limit; further: 0% is about no effect
#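 Fluo-8 calcium influx in TRPV1-expressing cells, kinetic read (ex 480/em 520 nm). Compound added and read 3 min for agonist activity, followed by capsaicin at EC20 final and 2 min further read for enhancement.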
# p53 reactivation: re-activators of mutant p53 | H1299 p53-A138V BP100-luciferase reporter, luminescence, 24 h | Potency, µM (series often up to 92.2 µM), inactives show top-dose activity change, positive = activation, hits mostly activators | 320,000 tested, 0.063% active | AID 504706; active means well fitted activation curve with a large enough effect; inconclusive means small, poorly fitted or top-dose-only effect; inactive means no such curve, though single readings can be large or run the other way; further: potency means the concentration at half of the fitted maximal effect; % of control where 0% means no effect; nearly all actives have a fitted effect of over 45% in size
#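 p53-null H1299 cells stably carrying temperature-sensitive p53-A138V and a BP100-luciferase reporter were pinned with compounds (4-point, 1:5 series) and held 24 hrs at 37 deg C. Luminescence was read 10 min after detection reagent.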
# TRPV1 agonist: human TRPV1 agonism | Q8NER1 | TRPV1-expressing cells, Fluo-8 calcium influx, agonist mode | activation, % at 8.33 µM | 320,000 tested, 0.19% active | AID 540275; in the data active means activation above about 80%; inconclusive means between about 30% and that limit; further: 0% is about no effect
#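 Fluo-8 calcium influx in TRPV1-expressing cells, kinetic read (ex 480/em 520 nm). Compound added and read 3 min for agonist activity, followed by capsaicin at EC20 final and 2 min further read for enhancement.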
# KCNH2 3.1 inh: KCNH2 3.1 (human) potassium channel inhibition; U2OS KCNH2 3.1, thallium flux FluxOr; stronger effect = lower value; AID 720553; activity change, % (tested at about 1.8 µM); 340,000 tested, 0.95% active;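 active means maximum activity change below -70%; inconclusive means maximum activity change from -70% to -50%; inactive means maximum activity change above -50%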;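 further: thallium influx rate constant from kinetic fluorescence after stimulation buffer; on the % scale 0 is the no-effect control and ±100 the full control effect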
#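 Virally transduced U2OS (3.1 isoform, 4 h infection in dark at RT) → overnight 37 C → FluxOr + Red40 in HBSS/HEPES, 45 min → stimulation buffer, 2 min kinetic read → rate constant vs DMSO controls.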
# KCNH2 WT inh: inhibitors of human wildtype KCNH2 potassium channel. Q12809. U2OS, BacMam KCNH2, thallium flux FluxOr; stronger effect = lower value. activity change, % at 1.84 µM. 340,000 tested, 0.37% active. AID 720551;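 active means maximum activity change below -70%; inconclusive means maximum activity change between -70% and -50%; inactive means maximum activity change above -50%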; further: on the % scale 0 is the no-effect control and ±100 the full control effect
#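 U2OS cells transduced with wild-type KCNH2 virus are loaded with FluxOr dye for 45 min, and thallium flux is measured in kinetic reads before and after stimulation buffer. Rate constants are normalized to DMSO controls.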
# Numbers without * were called inactive; ? = inconclusive; . = no result shown. Shown are actives, neighbours in structure and some others; about 2.6% of the full set was active somewhere.
SMILES,ClpP mod,TRPV1 PAM,p53 reactivation,TRPV1 agonist,KCNH2 3.1 inh,KCNH2 WT inh
Cc1ccccc1-c1csc(C(C)(O)c2ccc(F)c(F)c2)n1 (stereo not drawn),-2%,.,.,.,.,.
CCN(CC)c1ccc(S(=O)(=O)N2CCOCC2)cc1NC(=O)CSc1nncs1,1%,-4,-1%,-8,-187*,-215*
COC(=O)c1c(NC(=O)Cn2nc(C(F)F)cc2C(F)F)sc(C)c1C,-22%,-2,2%,6,-75*,-11
COCCN(CCOC)c1ncnc2c1cnn2-c1ccc(Cl)cc1,-3%,8,11%,-2,-4,6
O=C(O)C1Cc2[nH]cnc2C(c2ccccc2O)N1 (stereo not drawn),28µM*,4,3%,-2,33,2
CC1=CC(C)(C)C(C(=O)O)C(C(=O)O)C1 (stereo not drawn),-1%,22,2%,0,3,-109*
Cc1cccc(-c2nnc(SCCOc3ccc4c(C)cc(=O)oc4c3)o2)c1,10µM*,-6,-6%,0,4,6
COc1cccc(CC2(CO)CCCN(Cc3cn[nH]c3-c3ccc(F)cc3)C2)c1 (stereo not drawn),.,6,-2%,-4,9,14
CCOC(=O)c1ccc(NC(=O)c2nn(CC)cc2Br)cc1,-3%,-8,21%,?,-11,6
CCn1c(SCC(=O)N(C)CC(=O)Nc2cccc(OC)c2)nnc1-c1ccco1,28µM*,1,0%,-5,-2,-2
CCCCC(=O)NC(=S)Nc1cccc(NC(=O)c2ccco2)c1,25µM*,-26,-14%,12,0,-13
CCOC(=O)C1=C(C)NC(C)=C(C(=O)OCC)C1C(=O)OCC(=O)NC(C)c1ccccc1 (stereo not drawn),-12%,4,-10%,9,-11,-104*
CN1C(=O)c2ccccc2Sc2ccc(NC(=O)COc3ccc(Cl)cc3)cc21,-2%,.,.,.,.,.
COc1ccc(CC(=O)NCc2ccccc2)cc1S(=O)(=O)N1CCOCC1,0%,10,0%,-1,-2,10
Cc1ccc(C)c(C(=O)Nc2nc3ccccc3[nH]2)c1,.,-21,8%,-2,-7,-2
CC(CNC(=O)Cn1ccc2cc(S(=O)(=O)N3CCCCCC3)ccc21)c1ccccc1 (stereo not drawn),-23%,.,.,.,.,.
CCc1ccc(OCCn2c(CCNC(=O)C3CCCCC3)nc3ccccc32)cc1,-1%,.,.,.,.,.
Nc1ccc(-c2nc3ccc(N)cc3[nH]2)cc1,4%,3,11%,1,-1,-12
CCCCn1cnc2c(SCCc3ccccc3)nc(N)nc21,28µM*,.,.,.,-5,-11
Cc1nc2sccn2c(=O)c1S(=O)(=O)Nc1cc(C(F)(F)F)ccc1Cl,-3%,.,.,.,.,.
Cc1nn2c(c1-c1ccccc1)NC1=C(C(=O)CCC1)C2c1ccccc1 (stereo not drawn),8.9µM*,-6,-2%,?,-2,1
Clc1cccc(N2CCN(c3nc4ccccc4c4nc(-c5cccnc5)nn34)CC2)c1,-3%,.,.,.,.,.
COc1cccc(-c2noc(C3CCCN(C(=O)CC(C)(C)C)C3)n2)c1 (stereo not drawn),1%,2,-6%,-4,-22,-87*
CCCSc1nc(N2CCOCC2)c2c(c1C#N)CCCC2,-11%,-12,15%,25,-6,4
Cc1ccc(Cl)cc1NC(=O)Cn1c(=O)n(Cc2ccc(C(=O)NCc3ccc4c(c3)OCO4)cc2)c(=O)c2ccccc21,11µM*,.,.,.,.,.
CCn1cc(C(=O)O)c(=O)c2cc(OC)ccc21,32µM*,2,-1%,-3,0,16
Cn1ncc(Cl)c1C(=O)N1CCN(c2ccc(Cl)c(Cl)c2)CC1,16µM*,-14,-26%,-3,.,8
Cc1ccc(/C=C/C(=O)NCCCN2CCN(CCCNC(=O)/C=C/c3ccc(C)o3)CC2)o1,-3%,0,-4%,-1,-76*,-2
CC(=O)c1cc2c(cc1N(C(=O)c1ccco1)C(C(=O)NC1CCCC1)c1ccccc1F)OCO2 (stereo not drawn),0%,0,-3%,2,-1,-5
CN(C(=O)Cn1nc(Cc2cccnc2)c2ccccc2c1=O)c1cccc(C(F)(F)F)c1,-4%,.,.,.,.,.

# Bioassay records: PubChem BioAssay, National Center for Advancing Translational Sciences (NCATS)
